Source: ChEMBL document CHEMBL3988442, “University of Dundee, Small-Polar-MMV Screening Library” (2021)
For some assays here: Measured potencies and affinities stand elsewhere.

What was measured:
Set-up in all cases: scale not given: direction of the effect not stated beside the values
[1] = molecular target: Protein translocase subunit SecA (Escherichia coli (strain K12)) (UniProt P10408); assay: Assay to Identify E. coli SecA ATPase Inhibitors; assay type: functional; conditions: 30 µM
[2] = molecular target: T1, Ubiquitin-activating enzyme e1, putative (Leishmania donovani (strain BPK282A1)) (UniProt E9BSI1); assay: Leishmania donovani Ubiquitin Activating Enzyme (LdE1); assay type: functional; conditions: 30 µM
T1 sequence (whole entry): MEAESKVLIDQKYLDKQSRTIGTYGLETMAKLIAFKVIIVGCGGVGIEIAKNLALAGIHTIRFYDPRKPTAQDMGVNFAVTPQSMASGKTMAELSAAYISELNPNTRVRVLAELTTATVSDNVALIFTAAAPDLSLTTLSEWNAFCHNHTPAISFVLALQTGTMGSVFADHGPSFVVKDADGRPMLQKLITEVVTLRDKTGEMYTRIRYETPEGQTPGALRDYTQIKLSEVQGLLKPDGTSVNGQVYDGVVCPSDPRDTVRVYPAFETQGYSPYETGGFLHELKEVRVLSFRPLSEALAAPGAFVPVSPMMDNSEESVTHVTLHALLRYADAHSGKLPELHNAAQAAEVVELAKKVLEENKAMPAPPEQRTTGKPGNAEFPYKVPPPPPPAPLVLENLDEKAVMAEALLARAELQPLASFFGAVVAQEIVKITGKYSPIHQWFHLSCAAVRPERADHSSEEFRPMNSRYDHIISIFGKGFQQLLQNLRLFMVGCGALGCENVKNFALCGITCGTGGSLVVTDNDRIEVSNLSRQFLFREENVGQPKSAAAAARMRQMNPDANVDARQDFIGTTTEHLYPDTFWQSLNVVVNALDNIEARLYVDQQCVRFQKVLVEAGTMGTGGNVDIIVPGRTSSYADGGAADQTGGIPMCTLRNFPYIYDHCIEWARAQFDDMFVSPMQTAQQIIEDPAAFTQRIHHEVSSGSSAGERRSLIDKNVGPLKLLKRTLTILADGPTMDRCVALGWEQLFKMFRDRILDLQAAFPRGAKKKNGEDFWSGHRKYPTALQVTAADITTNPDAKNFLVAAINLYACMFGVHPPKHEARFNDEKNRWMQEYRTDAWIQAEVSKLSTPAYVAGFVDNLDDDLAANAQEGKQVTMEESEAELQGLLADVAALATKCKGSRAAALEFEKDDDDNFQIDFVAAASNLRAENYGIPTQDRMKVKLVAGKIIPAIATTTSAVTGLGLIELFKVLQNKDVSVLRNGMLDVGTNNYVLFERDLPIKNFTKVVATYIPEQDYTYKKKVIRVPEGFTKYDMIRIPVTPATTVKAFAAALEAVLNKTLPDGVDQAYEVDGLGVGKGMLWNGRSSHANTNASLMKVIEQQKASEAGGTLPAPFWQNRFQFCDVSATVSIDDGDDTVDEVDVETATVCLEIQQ

[3] = molecular target: Sialic acid-binding Ig-like lectin 9 (Homo sapiens) (UniProt Q9Y336); assay: Hs-Siglec9 ALPHAscreen SOP 20170721; conditions: 10 µM
Chain of Sialic acid-binding Ig-like lectin 9 (Homo sapiens) (Q9Y336 whole entry): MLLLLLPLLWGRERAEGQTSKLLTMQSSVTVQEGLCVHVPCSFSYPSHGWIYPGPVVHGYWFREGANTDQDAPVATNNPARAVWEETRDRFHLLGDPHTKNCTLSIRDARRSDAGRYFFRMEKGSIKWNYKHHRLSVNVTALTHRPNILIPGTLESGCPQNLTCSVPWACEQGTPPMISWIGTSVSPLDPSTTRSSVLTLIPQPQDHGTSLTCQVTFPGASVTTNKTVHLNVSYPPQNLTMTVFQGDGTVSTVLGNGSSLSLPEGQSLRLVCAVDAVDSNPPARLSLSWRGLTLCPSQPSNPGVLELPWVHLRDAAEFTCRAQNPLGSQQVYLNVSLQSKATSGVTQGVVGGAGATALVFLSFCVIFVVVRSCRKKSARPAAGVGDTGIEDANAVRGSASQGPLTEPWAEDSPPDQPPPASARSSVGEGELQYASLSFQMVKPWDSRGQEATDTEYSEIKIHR

Trypanosoma cruzi = assay: Trypanosoma cruzi phosphomannomutase and mannose-1-phosphate guanylyltransferase assay; assay type: functional; conditions: 10 µM
[4] = molecular target: T2, Arginase-2, mitochondrial (Homo sapiens) (UniProt P78540); assay: in vitro enzyme assay to detect the production of urea directly proportional to the activity of Arginase II; assay type: functional; conditions: 33.3 µM; note: in the data most compounds retested in dose-response had high values
T2 sequence (whole entry): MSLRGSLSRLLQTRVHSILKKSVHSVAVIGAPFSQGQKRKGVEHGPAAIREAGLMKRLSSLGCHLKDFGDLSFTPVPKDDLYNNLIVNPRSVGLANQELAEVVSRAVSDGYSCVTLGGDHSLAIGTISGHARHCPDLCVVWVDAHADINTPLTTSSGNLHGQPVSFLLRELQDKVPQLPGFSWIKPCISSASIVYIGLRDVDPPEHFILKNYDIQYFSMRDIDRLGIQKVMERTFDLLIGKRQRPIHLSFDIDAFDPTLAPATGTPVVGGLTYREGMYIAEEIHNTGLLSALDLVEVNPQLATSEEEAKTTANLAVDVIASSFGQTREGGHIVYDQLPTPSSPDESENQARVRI

[5] = molecular target: T3, Proteasome subunit beta (Trypanosoma cruzi) (UniProt O96673); assay: Trypanosoma cruzi proteasome chymotrypsin-like activity (TcProtChymo) assay.; note: in the data most compounds retested in dose-response had high values; assay type: functional; conditions: 9.37 µM
T3 sequence (whole entry): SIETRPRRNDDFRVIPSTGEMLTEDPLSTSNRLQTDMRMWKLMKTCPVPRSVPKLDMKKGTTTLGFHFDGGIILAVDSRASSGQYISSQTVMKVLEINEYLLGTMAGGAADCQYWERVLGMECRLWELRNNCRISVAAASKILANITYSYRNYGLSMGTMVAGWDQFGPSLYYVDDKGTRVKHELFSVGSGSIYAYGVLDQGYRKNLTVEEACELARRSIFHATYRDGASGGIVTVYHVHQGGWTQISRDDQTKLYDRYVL

Homo sapiens = species on record: Homo sapiens; assay: To identify inhibition of the IFN signalling (Jak-Stat) pathway via expression of an eGFP reporter gene under the control of an IFN-stimulated response element (ISRE) containing MxA promoter.; assay type: functional; conditions: 30 µM
[6] = molecular target: T4, Tyrosyl-tRNA synthetase, putative (Trypanosoma cruzi (strain CL Brener)) (UniProt Q4DSP6); assay: Trypanosoma cruzi tyrosyl tRNA synthetase (TcYRS) _High Tyrosine SOP; assay type: functional; conditions: 30 µM; note: in the data most compounds retested in dose-response had high values
T4 sequence (whole entry): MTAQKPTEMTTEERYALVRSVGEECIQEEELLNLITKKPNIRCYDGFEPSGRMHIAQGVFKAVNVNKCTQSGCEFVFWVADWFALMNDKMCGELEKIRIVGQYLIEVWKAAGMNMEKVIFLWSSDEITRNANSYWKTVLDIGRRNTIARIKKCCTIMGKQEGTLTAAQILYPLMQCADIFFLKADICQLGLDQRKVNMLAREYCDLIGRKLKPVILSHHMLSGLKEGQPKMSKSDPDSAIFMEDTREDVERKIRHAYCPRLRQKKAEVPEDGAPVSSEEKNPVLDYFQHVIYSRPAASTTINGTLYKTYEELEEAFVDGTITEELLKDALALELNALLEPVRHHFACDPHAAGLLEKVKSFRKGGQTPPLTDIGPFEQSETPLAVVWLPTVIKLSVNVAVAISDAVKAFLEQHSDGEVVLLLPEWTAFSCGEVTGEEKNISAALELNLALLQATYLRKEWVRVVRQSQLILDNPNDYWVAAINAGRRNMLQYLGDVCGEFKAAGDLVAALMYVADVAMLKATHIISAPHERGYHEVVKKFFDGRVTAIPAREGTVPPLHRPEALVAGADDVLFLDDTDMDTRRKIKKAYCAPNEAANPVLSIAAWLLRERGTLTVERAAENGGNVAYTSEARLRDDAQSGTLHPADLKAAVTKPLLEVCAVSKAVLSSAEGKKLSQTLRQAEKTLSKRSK

[7] = molecular target: T4, Tyrosyl-tRNA synthetase, putative (Trypanosoma cruzi (strain CL Brener)); assay: Trypanosoma cruzi tyrosyl tRNA synthetase (TcYRS) SOP; assay type: functional; conditions: 30 µM
[8] = molecular target: Chromo domain-containing protein 1 (Saccharomyces cerevisiae (strain ATCC 204508 / S288c) (Baker's yeast)) (UniProt P32657); assay: ScCHD-1 Enzyme Inhibition Assay; assay type: functional; conditions: 30 µM; note: in the data most compounds retested in dose-response had high values
Chain of Chromo domain-containing protein 1 (Saccharomyces cerevisiae (strain ATCC 204508 / S288c) (Baker's yeast)) (P32657 whole entry, the tested form may be a part): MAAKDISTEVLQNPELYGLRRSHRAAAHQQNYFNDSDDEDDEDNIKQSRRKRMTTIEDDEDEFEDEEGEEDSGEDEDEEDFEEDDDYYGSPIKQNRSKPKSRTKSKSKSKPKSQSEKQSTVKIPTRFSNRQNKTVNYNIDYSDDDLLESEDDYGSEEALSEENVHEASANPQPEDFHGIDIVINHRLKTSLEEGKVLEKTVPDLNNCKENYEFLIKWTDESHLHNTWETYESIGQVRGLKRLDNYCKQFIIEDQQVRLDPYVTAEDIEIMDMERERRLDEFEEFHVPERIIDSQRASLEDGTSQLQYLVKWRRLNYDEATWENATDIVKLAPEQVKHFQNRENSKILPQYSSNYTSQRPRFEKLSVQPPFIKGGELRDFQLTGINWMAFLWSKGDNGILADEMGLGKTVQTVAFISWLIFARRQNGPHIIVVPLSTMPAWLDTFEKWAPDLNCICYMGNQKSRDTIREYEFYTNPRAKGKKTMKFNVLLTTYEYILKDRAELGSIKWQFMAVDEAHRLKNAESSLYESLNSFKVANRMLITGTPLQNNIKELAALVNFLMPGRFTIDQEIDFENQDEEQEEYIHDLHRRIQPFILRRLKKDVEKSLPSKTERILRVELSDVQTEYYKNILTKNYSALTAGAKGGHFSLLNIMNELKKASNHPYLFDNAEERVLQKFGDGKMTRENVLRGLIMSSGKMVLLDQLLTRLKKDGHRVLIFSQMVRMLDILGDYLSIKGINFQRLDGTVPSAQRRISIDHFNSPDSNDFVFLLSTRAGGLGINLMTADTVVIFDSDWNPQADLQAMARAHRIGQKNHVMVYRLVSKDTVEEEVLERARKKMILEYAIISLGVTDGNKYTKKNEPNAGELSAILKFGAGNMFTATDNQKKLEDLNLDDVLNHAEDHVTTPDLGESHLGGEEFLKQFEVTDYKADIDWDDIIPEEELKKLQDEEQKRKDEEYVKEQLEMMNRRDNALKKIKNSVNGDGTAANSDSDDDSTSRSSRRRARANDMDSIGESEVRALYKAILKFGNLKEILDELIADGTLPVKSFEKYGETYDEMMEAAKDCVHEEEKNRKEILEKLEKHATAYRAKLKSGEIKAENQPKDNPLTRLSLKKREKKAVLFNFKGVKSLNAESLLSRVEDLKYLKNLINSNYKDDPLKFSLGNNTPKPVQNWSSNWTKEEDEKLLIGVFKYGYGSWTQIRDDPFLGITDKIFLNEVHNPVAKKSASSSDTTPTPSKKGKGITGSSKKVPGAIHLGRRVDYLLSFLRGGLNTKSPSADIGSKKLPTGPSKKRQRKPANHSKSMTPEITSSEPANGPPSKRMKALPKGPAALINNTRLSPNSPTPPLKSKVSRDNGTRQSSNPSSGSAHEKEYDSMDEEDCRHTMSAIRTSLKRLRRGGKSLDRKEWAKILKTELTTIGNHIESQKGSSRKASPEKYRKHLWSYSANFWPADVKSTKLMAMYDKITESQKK

Chain of Protein translocase subunit SecA (Escherichia coli (strain K12)) (P10408 whole entry): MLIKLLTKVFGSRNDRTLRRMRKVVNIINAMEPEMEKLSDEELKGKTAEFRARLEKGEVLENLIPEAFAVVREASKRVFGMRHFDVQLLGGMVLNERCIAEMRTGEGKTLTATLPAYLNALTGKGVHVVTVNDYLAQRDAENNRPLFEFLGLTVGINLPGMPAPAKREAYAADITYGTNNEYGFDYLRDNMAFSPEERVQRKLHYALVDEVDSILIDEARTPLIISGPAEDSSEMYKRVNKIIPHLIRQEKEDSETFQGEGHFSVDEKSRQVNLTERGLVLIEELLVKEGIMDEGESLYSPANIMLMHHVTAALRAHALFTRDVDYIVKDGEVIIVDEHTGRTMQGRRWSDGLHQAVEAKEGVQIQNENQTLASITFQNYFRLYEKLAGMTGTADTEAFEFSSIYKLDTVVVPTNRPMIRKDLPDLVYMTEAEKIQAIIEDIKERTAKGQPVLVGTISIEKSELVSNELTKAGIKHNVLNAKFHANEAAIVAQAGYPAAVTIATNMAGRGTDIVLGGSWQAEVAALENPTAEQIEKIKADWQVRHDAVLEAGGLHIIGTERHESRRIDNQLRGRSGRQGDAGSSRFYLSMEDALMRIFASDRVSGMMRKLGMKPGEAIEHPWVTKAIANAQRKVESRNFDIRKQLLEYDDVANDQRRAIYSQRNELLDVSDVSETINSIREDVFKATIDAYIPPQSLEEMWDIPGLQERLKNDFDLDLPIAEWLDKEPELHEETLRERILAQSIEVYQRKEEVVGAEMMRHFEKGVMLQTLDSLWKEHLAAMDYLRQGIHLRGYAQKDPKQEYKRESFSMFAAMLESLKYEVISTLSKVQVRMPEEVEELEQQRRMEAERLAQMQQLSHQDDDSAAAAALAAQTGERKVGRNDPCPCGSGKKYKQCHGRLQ

SMILES	Percent Effect [1]	Percent Effect [2]	Percent Effect [3]	Percent Effect (Trypanosoma cruzi)	Percent Effect [4]	Percent Effect [5]	Percent Effect (Homo sapiens)	Percent Effect [6]	Percent Effect [7]	Percent Effect [8]
CN(C)c1ccc(C(=O)NCC2(c3ccccc3)CCOCC2)cc1	-0.155%	22.7%	-5.97%	1.38%	-2.21%	15.4%	9.64%	0%	15%	-24.2%
c1ccc(-n2ncc(CNC3CCc4ncnn4C3)n2)cc1 (stereo not given)	-1.79%	10.3%	0.298%	1.03%	4.51%	3.16%	10%	1.44%	8.43%	1.52%
CNC(=O)C1CCC(NC(=O)N(C)Cc2c(C)noc2C)CC1 (stereo not given)	-5.49%	10.3%	-15.1%	11%	-3.28%	1.96%	2.07%	6.22%	18.1%	96.3%
Cc1noc(C)c1CN(C)C(=O)NC1CCN(C2CC2)CC1	-1.46%	2.56%	0.345%	2.91%	-0.82%	-3.84%	-6.08%	2.39%	8.43%	3.21%
CCN1CCn2nc(CCC(=O)N3CCCC3)cc2C1	-6.01%	2.7%	0.796%	-3.98%	0.35%	19%	8.04%	5.85%	14.6%	-5.3%
COCCCNc1nccc(-c2c[nH][nH]c2=O)n1	-1.57%	8%	-3.19%	-6.63%	-3.55%	19.9%	12.9%	-1.58%	0%	-11.7%
COc1ccc(C2CC(=O)Nc3c2nc2n3CCCC2)cc1O (stereo not given)	-3.09%	2.7%	6.46%	-2.04%	7.34%	22.6%	23.4%	1.6%	14.6%	-3.18%
COc1ccc(C[C@H]2CN(C(=O)CN(C)C)CC[C@H]2OC)cc1	-1.58%	14.3%	1.4%	0.563%	0%	-4.21%	5.12%	-8.7%	10%	-0.592%
COc1cc(C(=O)N2CCCS2(=O)=O)cc(Cl)c1OC	-4.13%	24%	3.41%	-0.602%	-4.88%	9.07%	7.8%	4.74%	15.4%	-12.8%
CC1CN(c2ccc(CNC(=O)c3ccn(C)c(=O)c3)cn2)CCO1 (stereo not given)	-4.46%	16%	0.777%	1.61%	5.32%	7.72%	6.29%	3.68%	15.4%	-8.09%
CC(C)NC(=O)CC1COC2(CCN(Cc3ccccc3)CC2)C1 (stereo not given)	-1.47%	16.9%	-1.95%	-2.25%	2.28%	16.2%	-3.75%	7.73%	10%	-5.41%
